The values that follow come from ChEMBL document CHEMBL3433997, “St. Jude Leishmania screening dataset” (2016).

What all share (format): functional
Assay [1] has as its target Solute carrier family 2, facilitated glucose transporter member 1 (Homo sapiens) (UniProt P11166). Nature of the assay: ST_JUDE_LEISH: Cytotoxicity at 2uM final concentration against transgenic Leishmania Mexicana promastigotes LmGLUT1 that are glucose transport deficient and complemented with the human glucose transporter GLUT1. Activity is measured by DNA content using SYBR green in vitro.

The target in assay [2] is Hexose transporter 1 (Plasmodium falciparum) (UniProt O97467). Nature of the assay: ST_JUDE_LEISH: Cytotoxicity at 2uM final concentration against transgenic Leishmania Mexicana promastigotes LmPfHT that are glucose transport deficient and complemented with the Plasmodium falciparum hexose transporter. Activity is measured by DNA content using SYBR green in vitro.
Assay [3] addresses Glucose transporter (Leishmania mexicana) (UniProt O61059). Nature of the assay: ST_JUDE_LEISH: Cytotoxicity at 2uM final concentration against transgenic Leishmania Mexicana promastigotes LmGT2 that are glucose transport deficient and complemented with the L. Mexicana glucose transporter 2. Activity is measured by DNA content using SYBR green in vitro.

Solute carrier family 2, facilitated glucose transporter member 1 (Homo sapiens), sequence (P11166 whole entry): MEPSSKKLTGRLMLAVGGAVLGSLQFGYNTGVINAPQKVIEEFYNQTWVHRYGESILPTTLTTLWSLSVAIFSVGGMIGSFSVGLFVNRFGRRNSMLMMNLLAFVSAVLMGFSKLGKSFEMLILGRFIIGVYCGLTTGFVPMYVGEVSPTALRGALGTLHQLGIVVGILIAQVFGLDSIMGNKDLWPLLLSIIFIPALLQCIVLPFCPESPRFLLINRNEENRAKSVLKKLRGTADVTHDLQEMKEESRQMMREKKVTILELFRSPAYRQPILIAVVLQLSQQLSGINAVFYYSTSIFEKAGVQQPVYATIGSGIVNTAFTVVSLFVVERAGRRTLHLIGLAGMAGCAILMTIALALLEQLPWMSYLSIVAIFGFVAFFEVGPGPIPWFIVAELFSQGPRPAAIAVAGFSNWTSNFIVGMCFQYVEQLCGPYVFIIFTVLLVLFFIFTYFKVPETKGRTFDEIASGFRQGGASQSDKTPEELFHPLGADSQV

For orientation: inhibition means the change of the read-out against control, counted positive when it falls. On to `CNC(=O)c1cc(NCCCNCc2ccc(Cl)c(C(F)(F)F)c2)nc2ccccc12`, for which the inhibition in assay [1] was -1.98%; in assay [2], -1.73%; in assay [3], -2.48%.

With `Cc1cc(N(C)C)nc(Nc2ccc(NC(=O)C3CCCCC3)cc2)n1`, the inhibition in assay [1] is 5.14%; in assay [2] it was 5.64%; in assay [3], 3.75%.

Regarding `CCOc1ccc(Nc2cc(C)nc(Nc3ccc(OCC)cc3)n2)cc1`, the inhibition worked out at 0.78% in assay [1], 2.01% in assay [2] and 1.02% in assay [3].

For `CCN(CC)CCN(Cc1ccc(-c2ccc(C(F)(F)F)cc2)cc1)C(=O)Cn1c(CCc2c(F)cccc2F)nc(=O)c2ccccc21`, the inhibition in assay [1] was 4.96%; in assay [2], 4.88%; in assay [3], 5.59%.

Consider `Cc1nc(Cl)c2c(-c3ccccc3)csc2n1`, for which the inhibition was 0.55% in assay [1], -0.74% in assay [2] and -0.21% in assay [3].

Turning to `C[C@H](NC(=O)[C@H](CCCCNC(=O)OC(C)(C)C)NC(=O)OC(C)(C)c1ccc(-c2ccccc2)cc1)C(=O)OCc1ccccc1`, the figures for the inhibition in assay [1], in assay [2] and in assay [3] were 3.8%, 3.27% and 1.84%, respectively.

With `CCNc1cc(C(=O)N[C@@H](Cc2ccccc2)[C@H](O)CNC(C)(C)CSCC(C)C)cc(N2CCCC2=O)c1`, the inhibition is 1.84% in assay [1], 2.11% in assay [2] and -1.53% in assay [3].

With `O=C(NC1CCCc2ccccc21)C1CCCN(C(=O)c2ccc(O)c(-c3ccc(Cl)c(Cl)c3)c2)C1` (centres undefined), the values for the inhibition in assay [1], in assay [2] and in assay [3] were 1.28%, 2.04% and 2.38%, respectively.

In the case of `CC1(C)N=C(N)N=C(N)N1OCC1COc2ccccc2O1` (centres undefined), the inhibition turned out to be 1.54% in assay [1], 0.64% in assay [2] and 0.96% in assay [3].

As to `O=C(Cc1cccc2ccccc12)NC1CCN(c2ccnc3cc(Cl)ccc23)C1` (centres undefined), the inhibition in assay [1] was -2.29%; in assay [2], -1.67%; in assay [3], -0.88%.

`Cc1ccc(Nc2ccnc(Nc3ccc(F)c(Cl)c3)n2)cc1O`: the results for the inhibition in assay [1], in assay [2] and in assay [3] were 6.74%, 10.4% and 2.04%, respectively.

Take `CC(C)CC(=O)N(Cc1ccc(-c2ccc(CNC3Cc4ccccc4C3)cc2)cc1)C1CCNCC1`: the results for the inhibition in assay [1], in assay [2] and in assay [3] were 8.37%, 5.79% and 10.6%, respectively.

With `COc1ccc(C(=O)N[C@@H](CC(C)C)C(=O)NC2CC[C@@H](C)N(C(=O)Nc3ccc(Cl)cc3)CC2=O)cc1OCCN1CCOCC1` (some centres undefined), the inhibition in assay [1] worked out at 2.44%; in assay [2], 3.66%; in assay [3] it was 5.16%.

In the case of `O=c1cc(NCCCNCc2ccc(Cl)c(Cl)c2)[nH]c2cc(F)cc(F)c12`, the inhibition in assay [1] was 3.21%; in assay [2], 2.15%; in assay [3] it was 3.08%.

Turning to `Cn1cc(-c2ccccc2C(=O)O)c(=O)c2cc(Cl)ccc21`, the inhibition turned out to be 2.25% in assay [1], 1.87% in assay [2] and 2.49% in assay [3].

As to `Oc1ccc2[nH]c(-c3ccc(OC(F)(F)F)cc3)nc2c1CNC1CCCC1`, the inhibition was found to be 2.65% in assay [1], 3.35% in assay [2] and 3.64% in assay [3].

For `CN1CCN=C1c1ccc(NC(=O)Nc2ccc(C3=NCCN3C)cc2)cc1`, the inhibition in assay [1] is 13%; in assay [2], 7.37%; in assay [3] it was 5.87%.

Regarding `O=C(NC1CCN(Cc2ccccc2)CC1)c1cccc(Nc2nc(-c3ccccc3)cs2)c1`, the figures for the inhibition in assay [1], in assay [2] and in assay [3] were 9.1%, 8.88% and 2.09%, respectively.

`CCN(CCCN1CCCCC1)c1nc(C)cc(Nc2ccc(Cl)cc2)n1`: the inhibition in assay [1] was 0.5%; in assay [2], -0.38%; in assay [3], 1.1%.

Turning to `COc1cc(OC)cc(C(=O)Nc2cccc(-c3cn4ccc(C)cc4n3)c2)c1`, the figures for the inhibition in assay [1], in assay [2] and in assay [3] were 6.3%, 2.27% and 5.98%, respectively.

On to `O=C1c2ccccc2-n2c1nc1ccccc1c2=O`, for which the values for the inhibition in assay [1], in assay [2] and in assay [3] were -2.52%, -2.55% and -3.28%, respectively.

For `COc1ccc(-c2cnc(N)c(-c3ccc(C(N)=O)cc3)c2)cc1OC`, the inhibition in assay [1] was determined as 3.97%; in assay [2], 3.4%; in assay [3], 5.07%.

In the case of `Cc1[nH]cnc1CSCCNC(=N)NCCCCCCCCNC(=N)NCCSCc1nc[nH]c1C`, the inhibition in assay [1] was -1.07%; in assay [2], 0.71%; in assay [3], -0.05%.

Regarding `CC(=O)c1ccc(NC(=O)Nc2ccc3nccc(N4CCN(C)CC4)c3c2)cc1`, the inhibition is 1.22% in assay [1], 1.77% in assay [2] and 1.46% in assay [3].

For `Cc1cc(C2CCN(CCCCNC(=O)c3ccc(NC(=O)c4ccc(Cl)cc4)cc3)CC2)c(C)cc1OCCN(C)C`, the inhibition in assay [1] came out at 9.34%; in assay [2] it was 8.76%; in assay [3], 9.76%.

In the case of `CCCNC(=O)c1cncc(-c2ccc(CNCCCc3ccccc3)cc2)c1`, the inhibition came to 1.92% in assay [1], 1.6% in assay [2] and 0.59% in assay [3].

Regarding `COc1cc(Cc2c(C)nc3nc(N)nc(N)c3c2C)c(Br)c(OC)c1OC`, the inhibition in assay [1] amounted to 5.54%; in assay [2] it was 8.22%; in assay [3], 4.73%.

Consider `Cc1[nH]c(C)c(-c2ccc(-c3ccc(C(F)F)cc3)nc2)c(=O)c1Cl`, for which the inhibition amounted to 2.19% in assay [1], 3.08% in assay [2] and 2.57% in assay [3].

Take `Cc1ccc(-c2cccc3c(NC(=O)Nc4ccc5nccc(N6CCN(C)CC6)c5c4)cccc23)cn1`: the results for the inhibition in assay [1], in assay [2] and in assay [3] were 0.51%, 0.17% and 7.64%, respectively.

With `CCN1CCN(CCNc2c3ccccc3nc3ccccc23)CC1`, the results for the inhibition in assay [1], in assay [2] and in assay [3] were 83.5%, 80.6% and 79%, respectively.

As to `O=C(/C=C/c1ccc(Cl)c(Cl)c1)NCCCCCN1CCC(CCNC(=O)/C=C/c2ccc(Cl)c(Cl)c2)CC1`, the inhibition is 1.63% in assay [1], -0.93% in assay [2] and 0.87% in assay [3].

In the case of `CN(C)C(=O)c1cccc(COc2ccc(N3C(N)=NC(N)=NC3(C)C)cc2Cl)c1`, the inhibition in assay [1] was 1.73%; in assay [2], 1.77%; in assay [3], -0.58%.

For `CN(CCN)Cc1ccc(-c2ccc(-c3nc4cc(F)ccc4[nH]3)s2)cc1`, the values for the inhibition in assay [1], in assay [2] and in assay [3] were -0.54%, 0.42% and -1.71%, respectively.
